Targets with a hit are over-represented here; the source holds about 7,900 in all. About 0.6% of all pairs of compound and target were hits. Values without a mark were called inactive.
Legend:
Assay in all cases: log2 fold change, soluble protein after heating vs DMSO (PISA); higher = thermal stabilisation; K562 cells, 10 uM, 30 min; active = over 0.2 and 3.5 SD of the protein, either way, in both replicates (recomputed)
IRAK-1-4 Inhibitor I = compound: C1COCCN1CCN2C3=CC=CC=C3N=C2NC(=O)C4=CC(=CC=C4)[N+](=O)[O-] [IRAK-1-4 Inhibitor I]
Outline: (§1)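 K562 cells at 2×10^6 cells/mL were given 10 μM compound for 30 min. Aliquots then went through 3 min of heating across 48°C-58°C, were pooled, and were extracted in PBS with 0.5% NP-40 at 4°C, and the supernatant after 21,000xg for 90 min was quantified by TMTpro 16plex LC-MS/MS with channel sums equalised. Thermal stability relative to control samples, from duplicates, is given as log2 fold change.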

ibrutinib = compound: C=CC(=O)N1CCC[C@@H](n2nc(-c3ccc(Oc4ccccc4)cc3)c3c(N)ncnc32)C1 [ibrutinib]
Outline: as §1

[1] = compound: CC(=O)c1cnc2ccc(-c3cc(Cl)c(O)c(Cl)c3)nc2c1N[C@H]1CC[C@H](CN(C)C)CC1
Outline: as §1

ralimetinib = compound: CC(C)(C)Cn1c(N)nc2ccc(-c3[nH]c(C(C)(C)C)nc3-c3ccc(F)cc3)nc21 [ralimetinib]
Outline: as §1

[2] = compound: CC(C)(O)CC(=O)NCCn1ccc2ncnc(Nc3ccc(Oc4cccc(C(F)(F)F)c4)c(Cl)c3)c21
Outline: as §1

[3] = compound: CC(C)C1=C2N=C(C=C(N2N=C1)NCC3=CC=CC=C3)NCCCCCCN
Outline: as §1

[4] = compound: CC(C)C[C@@H](C=O)NC(=O)[C@H](CC(C)C)NC(=O)[C@H](CC(C)C)NC(=O)OCc1ccccc1
Outline: as §1

pinometostat = compound: CC(C)N(C[C@H]1O[C@@H](n2cnc3c(N)ncnc32)[C@H](O)[C@@H]1O)[C@H]1C[C@@H](CCc2nc3cc(C(C)(C)C)ccc3[nH]2)C1 [pinometostat]
Outline: as §1

[5] = compound: CC1=C(C(CC(=O)N1)C2=CC=C(C=C2)C(F)(F)F)C(=O)NC3=C(C=C4C(=C3)C=NN4)F
Outline: as §1

[6] = compound: CC1=C(C2=C(C=C1)C(=O)C3=CC=CC=C3N2CCCN)C
Outline: as §1

[7] = compound: CC1=C(C=C(C=C1)NC(=O)C2=CC(=CC=C2)C(C)(C)C#N)NC3=CC4=C(C=C3)N=CN(C4=O)C
Outline: as §1

[8] = compound: CC1=C(C=C(C=C1)NC(=O)C2=CC(=CC=C2)N(C)C)NC(=O)C3=CC=C(C=C3)O
Outline: as §1

[9] = compound: CC1=CC=C(C=C1)SC2=C3C=C(SC3=CN=C2)C(=O)N
Outline: as §1

[10] = compound: CC1=NC(=CC=C1)C2=C(N=C(N2)C(C)(C)C)C3=CC4=NC=CN=C4C=C3
Outline: as §1

Nexturastat A = compound: CCCCN(Cc1ccc(C(=O)NO)cc1)C(=O)Nc1ccccc1 [Nexturastat A]
Outline: as §1

vemurafenib = compound: CCCS(=O)(=O)Nc1ccc(F)c(C(=O)c2c[nH]c3ncc(-c4ccc(Cl)cc4)cc23)c1F [vemurafenib]
Outline: as §1

[11] = compound: CCCS(=O)(=O)Nc1ccc(F)c(C(=O)c2c[nH]c3ncc(Cl)cc23)c1F
Outline: as §1

[12] = compound: CCCc1cc(C)[nH]c(=O)c1CNC(=O)c1cc(-c2ccnc(N3CCN(C)CC3)c2)cc2c1cnn2C(C)C
Outline: as §1

givinostat = compound: CCN(CC)Cc1ccc2cc(COC(=O)Nc3ccc(C(=O)NO)cc3)ccc2c1 [givinostat]
Outline: as §1

barasertib = compound: CCN(CCCOc1ccc2c(Nc3cc(CC(=O)Nc4cccc(F)c4)[nH]n3)ncnc2c1)CCOP(=O)(O)O [barasertib]
Outline: as §1

Sequence of UniProt O14975 (O14975 whole entry, looked up): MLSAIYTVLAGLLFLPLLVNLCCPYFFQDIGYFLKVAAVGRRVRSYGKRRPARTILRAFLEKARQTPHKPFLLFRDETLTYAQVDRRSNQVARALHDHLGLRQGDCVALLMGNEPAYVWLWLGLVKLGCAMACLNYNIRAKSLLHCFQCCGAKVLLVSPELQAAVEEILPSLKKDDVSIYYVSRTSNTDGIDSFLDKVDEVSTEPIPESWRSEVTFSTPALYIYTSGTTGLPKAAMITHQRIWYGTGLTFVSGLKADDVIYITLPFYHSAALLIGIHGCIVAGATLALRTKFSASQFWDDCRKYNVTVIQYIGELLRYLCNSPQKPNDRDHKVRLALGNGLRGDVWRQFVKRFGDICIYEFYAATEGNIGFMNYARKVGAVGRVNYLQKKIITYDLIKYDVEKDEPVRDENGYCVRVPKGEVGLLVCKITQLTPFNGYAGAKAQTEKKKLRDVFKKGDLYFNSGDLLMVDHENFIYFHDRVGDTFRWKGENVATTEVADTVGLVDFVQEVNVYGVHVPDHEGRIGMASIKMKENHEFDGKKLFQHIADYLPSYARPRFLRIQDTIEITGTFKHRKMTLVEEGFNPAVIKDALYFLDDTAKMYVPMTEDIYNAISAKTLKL
Sequence of UniProt Q96Q15 (Q96Q15 whole entry, looked up): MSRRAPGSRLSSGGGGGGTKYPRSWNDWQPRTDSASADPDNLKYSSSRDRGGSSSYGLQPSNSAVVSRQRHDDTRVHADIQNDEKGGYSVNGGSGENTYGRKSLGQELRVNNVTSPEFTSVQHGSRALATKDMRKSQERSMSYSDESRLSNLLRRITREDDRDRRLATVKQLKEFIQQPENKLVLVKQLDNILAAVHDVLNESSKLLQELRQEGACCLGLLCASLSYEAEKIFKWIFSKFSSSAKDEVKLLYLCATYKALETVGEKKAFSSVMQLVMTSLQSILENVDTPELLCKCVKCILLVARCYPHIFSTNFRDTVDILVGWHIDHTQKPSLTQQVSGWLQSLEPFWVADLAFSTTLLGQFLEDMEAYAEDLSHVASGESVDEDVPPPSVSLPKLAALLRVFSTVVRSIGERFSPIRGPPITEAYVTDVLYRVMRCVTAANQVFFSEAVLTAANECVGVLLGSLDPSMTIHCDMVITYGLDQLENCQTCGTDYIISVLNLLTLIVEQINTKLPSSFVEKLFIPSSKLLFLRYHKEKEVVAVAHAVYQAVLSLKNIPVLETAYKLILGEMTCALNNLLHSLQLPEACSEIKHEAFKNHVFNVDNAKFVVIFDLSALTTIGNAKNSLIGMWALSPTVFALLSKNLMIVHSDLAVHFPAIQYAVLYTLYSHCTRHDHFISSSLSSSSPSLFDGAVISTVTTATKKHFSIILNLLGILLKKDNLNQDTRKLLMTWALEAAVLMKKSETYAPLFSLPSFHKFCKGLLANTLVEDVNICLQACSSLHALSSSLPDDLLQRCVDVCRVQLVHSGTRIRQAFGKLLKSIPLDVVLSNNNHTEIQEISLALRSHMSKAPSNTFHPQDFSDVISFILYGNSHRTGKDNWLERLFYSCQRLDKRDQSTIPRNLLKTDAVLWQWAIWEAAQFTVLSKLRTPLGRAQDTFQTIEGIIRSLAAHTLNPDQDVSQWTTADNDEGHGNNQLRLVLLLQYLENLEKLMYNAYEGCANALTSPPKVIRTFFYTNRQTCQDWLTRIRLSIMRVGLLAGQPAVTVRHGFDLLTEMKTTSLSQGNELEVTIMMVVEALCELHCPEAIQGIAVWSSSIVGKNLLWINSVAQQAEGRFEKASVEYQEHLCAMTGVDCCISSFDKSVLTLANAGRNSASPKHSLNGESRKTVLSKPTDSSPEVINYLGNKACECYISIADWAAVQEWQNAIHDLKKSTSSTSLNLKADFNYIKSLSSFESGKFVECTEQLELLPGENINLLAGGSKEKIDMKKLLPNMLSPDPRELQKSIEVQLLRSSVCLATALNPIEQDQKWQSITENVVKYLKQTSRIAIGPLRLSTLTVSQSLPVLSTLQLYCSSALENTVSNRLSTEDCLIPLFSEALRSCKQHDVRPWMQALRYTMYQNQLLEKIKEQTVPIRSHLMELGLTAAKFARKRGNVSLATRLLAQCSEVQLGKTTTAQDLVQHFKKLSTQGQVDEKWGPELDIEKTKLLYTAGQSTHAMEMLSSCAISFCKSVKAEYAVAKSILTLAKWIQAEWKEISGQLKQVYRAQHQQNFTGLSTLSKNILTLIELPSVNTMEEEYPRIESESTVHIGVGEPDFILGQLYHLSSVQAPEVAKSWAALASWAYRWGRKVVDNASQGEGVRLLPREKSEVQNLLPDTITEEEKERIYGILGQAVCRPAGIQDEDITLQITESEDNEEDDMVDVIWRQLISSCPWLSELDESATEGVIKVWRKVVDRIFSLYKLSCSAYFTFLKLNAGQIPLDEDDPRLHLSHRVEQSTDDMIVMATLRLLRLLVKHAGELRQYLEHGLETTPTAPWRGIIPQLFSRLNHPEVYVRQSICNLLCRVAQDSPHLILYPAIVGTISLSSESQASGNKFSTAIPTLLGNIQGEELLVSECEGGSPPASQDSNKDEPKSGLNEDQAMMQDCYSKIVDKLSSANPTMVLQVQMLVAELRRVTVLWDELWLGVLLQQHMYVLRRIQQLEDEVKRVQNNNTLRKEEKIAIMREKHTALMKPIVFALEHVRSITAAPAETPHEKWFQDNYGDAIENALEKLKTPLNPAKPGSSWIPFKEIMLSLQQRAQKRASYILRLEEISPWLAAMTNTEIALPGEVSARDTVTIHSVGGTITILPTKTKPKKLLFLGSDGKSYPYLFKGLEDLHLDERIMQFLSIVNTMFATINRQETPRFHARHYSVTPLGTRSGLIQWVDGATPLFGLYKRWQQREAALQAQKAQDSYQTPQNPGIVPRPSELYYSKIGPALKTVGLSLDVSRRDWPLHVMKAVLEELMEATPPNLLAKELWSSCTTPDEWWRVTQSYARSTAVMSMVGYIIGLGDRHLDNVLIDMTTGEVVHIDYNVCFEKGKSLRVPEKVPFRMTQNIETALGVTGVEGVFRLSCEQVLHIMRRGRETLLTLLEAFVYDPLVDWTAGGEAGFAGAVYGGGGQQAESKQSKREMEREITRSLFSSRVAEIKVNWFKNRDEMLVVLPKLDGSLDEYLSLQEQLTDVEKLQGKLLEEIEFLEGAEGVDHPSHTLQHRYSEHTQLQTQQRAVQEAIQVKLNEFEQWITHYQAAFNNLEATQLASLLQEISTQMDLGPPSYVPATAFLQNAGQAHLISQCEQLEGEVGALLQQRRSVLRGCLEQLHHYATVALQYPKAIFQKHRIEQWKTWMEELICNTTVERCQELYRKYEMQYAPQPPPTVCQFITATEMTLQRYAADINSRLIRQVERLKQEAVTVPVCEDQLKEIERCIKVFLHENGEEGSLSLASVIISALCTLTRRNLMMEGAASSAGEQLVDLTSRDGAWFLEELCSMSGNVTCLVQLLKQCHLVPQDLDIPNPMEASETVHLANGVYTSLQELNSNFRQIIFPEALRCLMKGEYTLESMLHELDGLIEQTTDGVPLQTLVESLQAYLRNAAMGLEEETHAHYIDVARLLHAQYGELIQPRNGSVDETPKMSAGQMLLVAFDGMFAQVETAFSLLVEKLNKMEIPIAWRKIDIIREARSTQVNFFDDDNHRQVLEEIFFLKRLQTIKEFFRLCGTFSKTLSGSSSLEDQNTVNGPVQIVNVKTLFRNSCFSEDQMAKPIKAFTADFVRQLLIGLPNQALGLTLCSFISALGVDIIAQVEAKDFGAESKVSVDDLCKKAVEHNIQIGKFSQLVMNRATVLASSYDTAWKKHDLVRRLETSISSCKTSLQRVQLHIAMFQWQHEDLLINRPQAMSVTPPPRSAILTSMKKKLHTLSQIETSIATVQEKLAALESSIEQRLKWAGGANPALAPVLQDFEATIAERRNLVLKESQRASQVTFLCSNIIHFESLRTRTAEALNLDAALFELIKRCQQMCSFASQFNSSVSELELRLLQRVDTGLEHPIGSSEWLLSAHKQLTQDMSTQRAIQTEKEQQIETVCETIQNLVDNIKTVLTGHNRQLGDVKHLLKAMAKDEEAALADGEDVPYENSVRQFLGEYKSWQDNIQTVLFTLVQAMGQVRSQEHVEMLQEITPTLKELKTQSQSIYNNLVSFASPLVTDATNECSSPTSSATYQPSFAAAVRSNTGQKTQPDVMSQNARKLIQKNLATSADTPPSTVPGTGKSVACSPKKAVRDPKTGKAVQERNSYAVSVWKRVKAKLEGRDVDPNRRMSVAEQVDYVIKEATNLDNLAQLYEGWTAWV
Sequence of UniProt Q9UHB9 (Q9UHB9 whole entry, looked up): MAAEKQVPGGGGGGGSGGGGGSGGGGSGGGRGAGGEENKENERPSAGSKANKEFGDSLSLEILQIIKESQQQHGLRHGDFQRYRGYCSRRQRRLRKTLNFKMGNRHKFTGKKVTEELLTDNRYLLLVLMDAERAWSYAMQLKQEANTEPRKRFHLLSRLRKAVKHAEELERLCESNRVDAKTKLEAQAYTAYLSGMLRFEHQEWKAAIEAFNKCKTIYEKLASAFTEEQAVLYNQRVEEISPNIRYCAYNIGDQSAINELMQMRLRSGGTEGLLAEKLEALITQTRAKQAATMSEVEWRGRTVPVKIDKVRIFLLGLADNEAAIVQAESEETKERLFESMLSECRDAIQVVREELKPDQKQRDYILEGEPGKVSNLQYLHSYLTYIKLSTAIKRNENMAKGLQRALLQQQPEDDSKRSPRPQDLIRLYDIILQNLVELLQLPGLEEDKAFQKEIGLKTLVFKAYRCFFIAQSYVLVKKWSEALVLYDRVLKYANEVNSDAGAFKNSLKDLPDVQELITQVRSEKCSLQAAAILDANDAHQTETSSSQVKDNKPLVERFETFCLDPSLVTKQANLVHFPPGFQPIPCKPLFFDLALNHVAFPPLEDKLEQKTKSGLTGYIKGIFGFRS
Sequence of UniProt P62072 (P62072 whole entry, looked up): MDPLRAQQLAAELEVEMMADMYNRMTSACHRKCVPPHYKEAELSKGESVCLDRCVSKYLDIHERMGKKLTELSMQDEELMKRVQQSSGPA

Target | log2 fold change (IRAK-1-4 Inhibitor I) | log2 fold change (ibrutinib) | log2 fold change [1] | log2 fold change (ralimetinib) | log2 fold change [2] | log2 fold change [3] | log2 fold change [4] | log2 fold change (pinometostat) | log2 fold change [5] | log2 fold change [6] | log2 fold change [7] | log2 fold change [8] | log2 fold change [9] | log2 fold change [10] | log2 fold change (Nexturastat A) | log2 fold change (vemurafenib) | log2 fold change [11] | log2 fold change [12] | log2 fold change (givinostat) | log2 fold change (barasertib)
SRP68 (UniProt Q9UHB9) | -0.118 | -0.037 | 0.014 | 0.071 | -0.065 | -0.272 | 0.065 | 0.145 | -0.016 | -0.345 (active) | 0.028 | -0.062 | 0 | 0.018 | 0.125 | 0.063 | 0.091 | 0.064 | 0.075 | 0.078
TJP1 (UniProt Q07157) | -0.033 | 0.03 | -0.443 (active) | 0.028 | -0.02 | -0.003 | 0.014 | 0.037 | 0.007 | 0.034 | 0.03 | -0.039 | 0.011 | -0.012 | -0.005 | 0.041 | 0.065 | -0.021 | 0.102 | 0.033
SLC25A42 (UniProt Q86VD7) | 0.034 | 0.045 | -0.002 | 0.041 | 0.015 | 0.014 | -0.037 | -0.027 | -0.045 | 0.077 | -0.007 | 0.041 | 0.038 | -0.049 | -0.021 | -0.015 | 0.089 | -0.054 | -0.006 | 0.001
STK38 (UniProt Q15208) | 0.004 | -0.073 | -0.308 (active) | 0.101 | -0.085 | -0.089 | 0.016 | 0.058 | 0.038 | -0.026 | 0.099 | -0.054 | 0.013 | 0.004 | -0.062 | 0.091 | 0.12 | 0.049 | 0.048 | 0.022
SMG1 (UniProt Q96Q15) | -0.088 | 0.021 | -0.002 | 0.012 | 0.002 | 0.007 | -0.014 | -0.06 | 0.045 | 0.054 | -0.068 | -0.048 | 0.031 | 0.012 | 0.045 | 0.029 | 0.077 | -0.096 | 0.05 | 0.075
SLC38A9 (UniProt Q8NBW4) | -0.028 | -0.005 | -0.019 | 0 | 0.089 | -0.368 (active) | 0.049 | -0.023 | 0.023 | -0.1 | 0.075 | 0.007 | -0.05 | 0.023 | 0.088 | -0.036 | -0.012 | -0.105 | 0.021 | -0.006
SREK1 isoform 2 (UniProt Q8WXA9) | -0.245 | -0.006 | -0.497 (active) | 0.036 | 0.026 | -0.36 | 0.005 | 0.11 | 0.022 | 0.08 | -0.335 | -0.083 | 0 | 0.045 | 0.108 | 0.019 | 0.096 | -0.069 | 0.062 | -0.057
STARD3NL (UniProt O95772) | 0.014 | -0.023 | -0.216 | 0.038 | -0.014 | -0.432 (active) | -0.036 | 0.013 | 0.007 | 0.062 | 0.01 | -0.002 | 0.056 | 0.076 | -0.12 | 0.02 | 0.048 | -0.021 | 0.009 | -0.027
STARD9 (UniProt Q9P2P6) | -0.121 | 0.161 | 0.091 | 0.068 | -0.156 | -0.066 | 0.085 | 0.083 | -0.053 | -0.07 | -0.29 | 0.01 | -0.07 | -0.048 | 0.144 | -0.161 | 0.029 | -0.035 | -0.046 | -0.017
STAT5B (UniProt P51692) | -0.153 | -0.146 | 0.018 | 0.121 | -0.401 | -0.119 | 0.044 | -0.095 | -0.109 | -0.022 | -0.165 | -0.102 | 0.222 | 0.111 | 0.014 | 0.046 | 0.08 | 0.101 | 0.145 | 0.113
SMCHD1 (UniProt A6NHR9) | -0.268 | -0.007 | -0.344 | 0.108 | 0.068 | -0.067 | 0.038 | 0.092 | -0.08 | 0.406 | -0.067 | 0 | 0.089 | -0.039 | 0.126 | 0.057 | 0.141 | 0.155 | 0.101 | -0.168
SRPRA (UniProt P08240) | -0.024 | 0.015 | -0.028 | -0.002 | -0.058 | 0.021 | -0.006 | -0.001 | -0.033 | 0.269 (active) | 0.089 | -0.06 | 0.018 | 0.047 | 0 | 0.038 | 0.069 | 0.001 | 0.018 | 0.04
TLK2 isoform 2 (UniProt Q86UE8) | 0.035 | -0.011 | -0.144 | -0.003 | -0.077 | 0.011 | 0.025 | -0.004 | -0.015 | 0.282 (active) | -0.003 | -0.015 | -0.013 | 0.02 | -0.072 | -0.029 | 0.03 | -0.036 | 0.099 | -0.006
SLC27A2 (UniProt O14975) | -0.039 | 0.144 | -0.125 | 0.013 | 0.366 (active) | 0.015 | 0.055 | 0.01 | -0.045 | 0.03 | 0.099 | -0.042 | -0.032 | -0.032 | -0.013 | 0.029 | 0.073 | 0.008 | -0.004 | 0
SLC6A6 (UniProt P31641) | -0.025 | 0.036 | -0.045 | -0.186 | -0.033 | 0.107 | 0.101 | -0.071 | -0.025 | -0.181 | 0.017 | 0.014 | 0.011 | 0.028 | -0.062 | 0.066 | -0.01 | -0.176 | 0.014 | -0.018
TIMM10 (UniProt P62072) | -0.06 | 0.024 | -0.041 | -0.145 | -0.026 | 0.047 | -0.09 | -0.078 | 0.031 | 0.174 | 0.031 | -0.078 | 0.018 | 0.045 | -0.124 | 0.058 | -0.093 | -0.049 | -0.05 | 0.022

— the supplement of paper PMC10849652
